From the supplement of paper PMC3616981 come the findings set out here.

Compound in the assay: CC(C)c1cccc(C(C)C)c1N1C(=O)c2ccc(O)cc2C1=O
Kind of assay: BioMAP readout fold decrease vs vehicle (vehicle/treated); higher = stronger decrease of the readout vs vehicle (values <1 mean increase). The procedure:
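BioSeek BioMAP human primary cell (co-)culture systems (3C, 4H, LPS, SAg, BE3C, CASM3C, hDFCGF, KF3CT) treated with 5HPP-33 at 1.48, 4.44, 13.3 and 40 µM. Read-outs are protein levels by ELISA, proliferation and SRB total protein. Duplicate rows per assay are averaged as replicates. Tested in ToxCast Phase II for this study; exposure time not stated.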

± gives the standard deviation of the averaged measurements.
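Also: Co-cultures of keratinocytes, bronchial epithelial and smooth muscle cells, fibroblasts, HUVECs and PBMCs under stimuli like LPS, TNF-α, IFN-γ, IL-1β, TGF-β or EGF, SRB reflecting cytotoxicity.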

With LPS_Eselectin, the “BioMAP readout fold decrease” value amounted to 1.07 ± 0.019 (1.48 µM), 1.17 ± 0.034 (4.44 µM), 1.24 ± 0.012 (13.3 µM) and 1.91 ± 0.12 (40 µM).

Turning to hDFCGF_SRB, the “BioMAP readout fold decrease” value came out at 1 ± 0.034 (1.48 µM), 0.959 ± 0.0096 (4.44 µM), 1.19 ± 0.017 (13.3 µM) and 2.06 ± 0.21 (40 µM).

On to hDFCGF_TIMP1, for which the “BioMAP readout fold decrease” value was 0.847 ± 0.061 (1.48 µM), 0.78536 ± 0.00052 (4.44 µM), 0.608 ± 0.042 (13.3 µM) and 0.715 ± 0.069 (40 µM).

On to CASM3C_Thrombomodulin, for which the “BioMAP readout fold decrease” value (1.48 µM) is 0.989 ± 0.031, the “BioMAP readout fold decrease” value (4.44 µM) came out at 0.942 ± 0.049, the “BioMAP readout fold decrease” value (13.3 µM) amounted to 0.956 ± 0.031 and the “BioMAP readout fold decrease” value (40 µM) is 1.23 ± 0.078.

3C_Thrombomodulin: the “BioMAP readout fold decrease” value (1.48 µM) amounted to 1.06 ± 0.032, the “BioMAP readout fold decrease” value (4.44 µM) worked out at 0.9983 ± 0.0097, the “BioMAP readout fold decrease” value (13.3 µM) came out at 0.939 ± 0.01 and the “BioMAP readout fold decrease” value (40 µM) was found to be 0.984 ± 0.054.

In the case of LPS_SRB, the “BioMAP readout fold decrease” value came to 0.935 ± 0.012 (1.48 µM), 1.032 ± 0.0086 (4.44 µM), 1.277 ± 0.0063 (13.3 µM) and 1.87 ± 0.066 (40 µM).

As for CASM3C_IL6, the “BioMAP readout fold decrease” value (1.48 µM) turned out to be 0.923 ± 0.002, the “BioMAP readout fold decrease” value (4.44 µM) came to 0.9348 ± 0.0071, the “BioMAP readout fold decrease” value (13.3 µM) was found to be 0.8611 ± 0.001 and the “BioMAP readout fold decrease” value (40 µM) amounted to 0.752 ± 0.0092.

On to SAg_CD69, for which the “BioMAP readout fold decrease” value (1.48 µM) amounted to 1.13 ± 0.076, the “BioMAP readout fold decrease” value (4.44 µM) worked out at 1.24 ± 0.035, the “BioMAP readout fold decrease” value (13.3 µM) was 1.52 ± 0.077 and the “BioMAP readout fold decrease” value (40 µM) worked out at 3.2 ± 0.15.

In the case of hDFCGF_CollagenIII, the “BioMAP readout fold decrease” value was 1.123 ± 0.0039 (1.48 µM), 1.19 ± 0.025 (4.44 µM), 1.04 ± 0.012 (13.3 µM) and 1.49 ± 0.13 (40 µM).

In the case of 4H_VCAM1, the “BioMAP readout fold decrease” value was 0.977 ± 0.017 (1.48 µM), 0.978 ± 0.044 (4.44 µM), 1.06 ± 0.018 (13.3 µM) and 2.2 ± 0.07 (40 µM).
